According to PubChem BioAssay AID1490 (National Center for Advancing Translational Sciences (NCATS), 2009):
Hit rate of the full screen: of about 310,000 compounds, about 11,000 (3.5%) were called active. Roughly 4% stayed inconclusive and do not appear here. Calls follow the shape of the dose curve; as a rule, active = well fitted inhibition curve with a large enough effect; inconclusive = small, poorly fitted or top-dose-only effect, or another doubt; inactive = no such curve, though single readings can be large or run the other way. The sample as a whole holds a higher share of actives than the screen did. More than one record can exist for a structure, and the calls need not agree.

Molecular target: 4'-phosphopantetheinyl transferase ffp (Bacillus subtilis) (UniProt Q9F4F7)
Test: qHTS Assay for Inhibitors of Bacillus subtilis Sfp phosphopantetheinyl transferase (PPTase);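 also: the enzyme is Sfp with the accession as filed and its product quenches rhodamine fluorescence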;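 as to largest response in the series, negative = inhibition: 0% = enzyme reaction without inhibitor and -100% = no enzyme wells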
Conditions: Biochemical Sfp PPTase activity
Procedure, shortened: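 Fluorescence-quenching assay: 15 nM Sfp-PPTase preincubated 15 min at room temperature with compound, then 5 uM rhodamine-CoA and 12.5 uM BHQ-2-labelled YbbR peptide added. Fluorescence (ex 525/em 598 nm) read at start and after 30 min; difference gives rate.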
Potency is read from the fitted curve at half-maximal effect.

Row | SMILES | largest response in the series, negative = inhibition | Potency
1 | Cc1cc(C)c2c(=O)[nH]c(SCC(=O)Nc3ccc(Br)cc3)nc2n1 | 1.73% (inactive) | 
2 | Cc1cccc(OP(=O)(Nc2c(C)n(C)n(-c3ccccc3)c2=O)Oc2cccc(C)c2)c1 | 2% (inactive) | 
3 | COc1cc(C(C(=O)NC2CCCC2)N(Cc2ccccc2)C(=O)c2snc(C(N)=O)c2N)ccc1O (stereo unspecified) | 4.51% (inactive) | 
4 | CSc1ccccc1NC(=O)c1cc(Cl)sc1Cl | 9.55% (inactive) | 
5 | COc1cc(C(C(=O)NC2CCCC2)N(C(=O)c2ccco2)c2ccccc2C(C)=O)cc(OC)c1OC (stereo unspecified) | 9.66% (inactive) | 
6 | O=C(c1ccccc1)N1CCN(c2ccc([N+](=O)[O-])c(NCc3ccco3)c2)CC1 | 10.8% (inactive) | 
7 | CN1C2CCC1CC(NC(=O)c1ccc([N+](=O)[O-])cc1)C2 (stereo unspecified) | 9.32% (inactive) | 
8 | O=C(N/N=C/c1cccc(Br)c1)c1ccc(N2CCCC2=O)cc1 | 2.98% (inactive) | 
9 | COc1cc(CN2CCN(Cc3ccc(C)cc3)CC2)c([N+](=O)[O-])cc1OC |  | 56.2 µM (active)
10 | Cc1cccc(C(=O)NNC(=O)c2cccc([N+](=O)[O-])c2)c1 | 12.7% (inactive) | 
11 | O=C(/C=C/c1cccc(F)c1)NC1CC1 | 29.9% (inactive) | 
12 | CCOc1cc2[nH]c(=O)n(Cc3ccc(C(=O)NCCCN4CCCC4=O)cc3)c(=O)c2cc1OCC | 9.7% (inactive) | 
13 | COc1cc(C2NC(=O)NC(c3ccccc3)=C2C(C)=O)c(Br)cc1OCC(N)=O (stereo unspecified) | 18.5% (inactive) | 
14 | CCOC(=O)N1CCN(C(c2cccnc2)c2ccc3cccnc3c2O)CC1 (stereo unspecified) |  | 20 µM (active)
15 | O=C(O)c1cc([N+](=O)[O-])c(Nc2cccc3ccccc23)c([N+](=O)[O-])c1 | -7.55% (inactive) | 
16 | COc1ccc(C2=NN(C(C)=O)C(c3ccccc3)C2)cc1 (stereo unspecified) | 9.33% (inactive) | 
17 | Cc1cc(N2CCN(S(=O)(=O)c3ccc(C)c(C)c3)CC2)c2ccccc2n1 | -20.8% (inactive) | 
18 | CCOC(=O)N1CCN(S(=O)(=O)c2ccc(-n3cnnn3)cc2)CC1 | 6.31% (inactive) | 
19 | COc1ccc(CNC(=O)CSc2n[nH]c(N)n2)cc1OC | 2.91% (inactive) | 
20 | C=CCn1c(CCNC(=O)c2cccs2)n[nH]c1=S |  | 7.94 µM (active)
21 | C=C1CCN(C(CC(C)C)C(=O)NCc2cc(OC)c(OC)c(OC)c2)S(=O)(=O)c2ccccc21 (stereo unspecified) | -15.6% (inactive) | 
22 | O=C(Nc1ccc(NC(=O)c2ccco2)c(Cl)c1)c1cccc([N+](=O)[O-])c1 | 5.01% (inactive) | 
23 | Cn1c(CCN2CCCC2)nc2cc(NS(=O)(=O)c3ccccc3)ccc21 | 1.01% (inactive) | 
24 | O=C(CSCC(=O)Nc1cccc([N+](=O)[O-])c1)Nc1ccccc1 | 7.95% (inactive) | 

Row | SMILES | largest response in the series, negative = inhibition | Potency
25 | NC(=O)c1c(NC(=O)c2ccccc2)sc2c1CCCC2 | 4.07% (inactive) | 
26 | COc1ccc2c(c1)CC[C@@H]1[C@@H]2CC[C@]2(C)C(=O)CC[C@@H]12 |  | 50.1 µM (active)
27 | CCOc1ccc2nc(C(=O)N3CCCC(C)C3)sc2c1 (stereo unspecified) |  | 25.1 µM (active)
28 | COc1ccc(NC(=O)c2cccc(Cl)c2)c[n+]1[O-] | -0.333% (inactive) | 
29 | Cc1cccc(NC(=O)C(C)SCc2ccccc2)c1 (stereo unspecified) | 3.73% (inactive) | 
30 | CCOC(=O)C1(Cc2ccccc2C)CCCN(S(C)(=O)=O)C1 (stereo unspecified) | -1.45% (inactive) | 
31 | Cc1cc(C(=O)N/N=C/c2ccc(O)c([N+](=O)[O-])c2)c(C)n1-c1ccc(F)cc1 | -9.8% (inactive) | 
32 | CCOC(=O)CSc1nccc(N(C)C)c1C#N | -4.04% (inactive) | 
33 | COc1cc(OC)c(NS(=O)(=O)c2cn(C)cn2)cc1Cl | 14.3% (inactive) | 
34 | O=C(N/C(=C\c1ccc(O)cc1)C(=O)N1CCCCC1)c1ccccc1 | 11.6% (inactive) | 
35 | Cc1cc(C)n(-c2nc(O)cc(=O)[nH]2)n1 |  | 15.8 µM (active)
36 | COC(OC)c1ccnc(SCc2ccccc2Cl)n1 | -3.61% (inactive) | 
37 | CC(=O)NCCC(=O)Nc1cc(S(=O)(=O)N2CCOCC2)ccc1N1CCOCC1 | 23.2% (inactive) | 
38 | O=C1NC(c2ccncc2)Nc2sc3c(c21)CCCC3 (stereo unspecified) |  | 35.5 µM (active)
39 | Cc1ccc(S(=O)(=O)/N=C(/Nc2ccccn2)c2ccc(Cl)cc2)cc1 | -17.5% (inactive) | 
40 | CCOC(=O)c1c(-c2ccccc2)csc1NC(=S)NC(=O)c1ccccc1 | -3.92% (inactive) | 
41 | O=C(/C=C/c1ccc(Cl)cc1)NCCCn1ccnc1 | -28% (inactive) | 
42 | O=C(CSc1nnc(-c2cccs2)n1-c1ccccc1)NCc1ccco1 | 14.2% (inactive) | 
43 | COC/C=C/C1=CC2=CC(=O)C(C)(OC(=O)CCC(=O)OC)C(=O)C2=CO1 (stereo unspecified) | -28.3% (inactive) | 56.2 µM (active)
44 | CCNc1nc(-c2cc3ccccc3o2)cs1 | -14.8% (inactive) | 
45 | COc1cccc(NC(=O)C2C(c3ccccc3)C2(Cl)Cl)c1 (stereo unspecified) | 11.1% (inactive) | 
46 | O=C(NCc1ccco1)c1cccn2c(=O)c3c4c(sc3nc12)CCCC4 |  | 44.7 µM (active)
47 | CCOC(=O)N1CC=C2C(C#N)=C(N)C(C#N)(C#N)[C@H](c3cccs3)[C@H]2C1 | -5.72% (inactive) | 
48 | COc1ccc(OCC(=O)NNC(=O)c2ccc(-c3ccccc3)cc2)cc1 | -6.16% (inactive) | 

Row | SMILES | largest response in the series, negative = inhibition | Potency
49 | COc1ccc(N2CCN(Cc3cc(=O)oc4ccc5ccccc5c34)CC2)cc1 | 4.08% (inactive) | 
50 | CC(C)OC(=O)c1c(NC(=O)c2ccco2)sc2c1CCCC2 | 10.9% (inactive) | 
51 | CCc1c(C)nc(N)n2c(SCC(=O)NC3CCCCC3)nnc12 | 11.3% (inactive) | 
52 | COc1ccc2oc(C(=O)NCC(Cc3ccccc3)N(C)C)c(C)c2c1 (stereo unspecified) | -0.769% (inactive) | 
53 | Nc1ccc2nc3c(=O)[nH]c(=S)[nH]c3nc2c1 |  | 8.91 µM (active)
54 | O=C(O)CCCn1cc(NC(=O)COc2cccc(Cl)c2)cn1 | 12.9% (inactive) | 
55 | CCCCOC(=O)Cn1c(=N)n(CCN(CC)CC)c2ccccc21 | 8.57% (inactive) | 
56 | COc1ccc(-c2nc3c(c4c2C[C@H](c2ccccc2)OC4)CN(C(=O)C2CC2)CC3)c(C)c1 | 12.8% (inactive) | 
57 | CC(C)c1ccc(NC(=O)Cn2ncc3ccccc32)cc1 | 13.4% (inactive) | 
58 | CCN(CC(=O)N1CCCC1)S(=O)(=O)c1ccc(F)cc1 | 4.81% (inactive) | 
59 | CC(C)(COC(=O)Nc1ccccc1)COC(=O)Nc1ccccc1 | 5.47% (inactive) | 
60 | CN1CCN(CCCCOc2ccccc2-c2ccccc2)CC1 |  | 56.2 µM (active)
61 | O=C(O)CSc1nnc(-c2ccc3c(c2)OCO3)n1-c1ccccc1 | 30.8% (inactive) | 
62 | CC(=O)Nc1cccc(NC(=O)CSc2nccn2Cc2ccc(F)cc2)c1 | 11.3% (inactive) | 
63 | NCCCNCCCCN(CCCN)/[N+]([O-])=N/O | -7.71% (inactive) | 
64 | O=C1COc2ccc(S(=O)(=O)NCCc3ccc(Cl)cc3)cc2N1 | 13.2% (inactive) | 
65 | Cn1cc[n+](C)c1COc1ccc(C=O)cc1 | 12% (inactive) | 
66 | Cc1cccc(COc2ccccc2/C=N/Nc2ccc([N+](=O)[O-])cc2)c1 | 24.5% (inactive) | 
67 | Cc1ccc(C(=O)NCCNC(=O)c2ccccc2)cc1 | 10.8% (inactive) | 
68 | COc1cc(Cl)c(C)cc1NC(=O)CSc1nnc(-c2cccnc2)n1Cc1ccco1 | -18.1% (inactive) | 
69 | COc1ccc(C(=O)CCC(=O)Nc2ccc(Cl)cc2)cc1 | 9.46% (inactive) | 
70 | COc1ccc(C)cc1NC(=S)N1CCOCC1 | 3.26% (inactive) | 
71 | COc1ccc(N(CC(=O)Nc2cccc3ccccc23)S(C)(=O)=O)c(OC)c1 | 9.66% (inactive) | 
72 | CCOC(=O)N1CCN(C(=O)C(=O)Nc2sc3c(c2C#N)CC(C)(C)OC3)CC1 | -14.6% (inactive) | 

Row | SMILES | largest response in the series, negative = inhibition | Potency
73 | CN(Cc1ccccc1)C(=O)CCc1ccccc1 | 20.4% (inactive) | 
74 | CCCCC[C@H]1CN(C2CCCCC2)C(=O)[C@@H]1CC(=O)NCc1ccc(OC)cc1 | -4.46% (inactive) | 
75 | Cc1n[nH]c(C)c1S(=O)(=O)N1CCCC(C(=O)Nc2ccc(Br)cc2)C1 (stereo unspecified) | 15.6% (inactive) | 
76 | CSc1nc(C)cc(SC(C(C)=O)C(=O)Nc2ccccc2)n1 (stereo unspecified) |  | 50.1 µM (active)
77 | COc1ccccc1OCC(O)CN1CCOCC1 (stereo unspecified) | 15.2% (inactive) | 
78 | CCOc1ccc2[nH]c(=O)c(CN(CCCO)S(=O)(=O)c3ccc(F)cc3)cc2c1 | 2.06% (inactive) | 
79 | CCN1CCN(CCNC(=O)c2ccc3c(c2)NC(=O)/C(=C\c2ccc(OC)c(OC)c2)S3)CC1 | -5.49% (inactive) | 
80 | Cc1ccc(-n2nc(-c3ccco3)cc2C(=O)NCc2cccnc2)cc1 |  | 10 µM (active)
81 | CCCCCCCCCCOC(=O)Cn1c(COc2ccc(C)cc2)[n+](C)c2ccccc21 |  | 31.6 µM (active)
82 | CC(C)(C)NCCCOc1ccc(Cl)cc1C(C)(C)C |  | 50.1 µM (active)
83 | Cc1ccc(C(=O)CSc2ccccc2C(=O)O)cc1 | 13.7% (inactive) | 
84 | O=C(CN1C(=O)S/C(=C\c2ccccc2F)C1=O)NCCCn1ccnc1 | 16.3% (inactive) | 
85 | CC1CCN(C(=S)c2cccc([N+](=O)[O-])c2)CC1 |  | 44.7 µM (active)
86 | COc1ccc(-c2nc3ccccc3c(=O)n2CCc2ccc(O)cc2)cc1 | -0.523% (inactive) | 
87 | COc1cccc(C2Nc3cccc4cccc(c34)N2)c1 | 6.1% (inactive) | 
88 | Cc1ccc2c(c1)N(S(=O)(=O)c1cc(-c3cc(C)no3)ccc1C)CCO2 | -4.57% (inactive) | 
89 | COc1ccc(C(=O)Nc2c(N)nc(SCC(=O)Nc3ccc(C(C)=O)cc3)[nH]c2=O)cc1 | -14.5% (inactive) | 
90 | CN(C(=O)COC(=O)CNC(=O)C12CC3CC(CC(C3)C1)C2)c1ccccc1 | 0.528% (inactive) | 
91 | CCC/C(C)=N\Nc1nc2c(c(=O)n(C)c(=O)n2C)n1C |  | 39.8 µM (active)
92 | Cc1ccc(S(=O)(=O)C(C#N)c2nc3ccccc3nc2N2CCCC2)cc1C (stereo unspecified) |  | 50.1 µM (active)
93 | Cc1cc(O)ccc1-c1cnc2ccccc2n1 |  | 50.1 µM (active)
94 | Cc1ccc(C(=O)CSc2nnc(Cn3nnc4ccccc43)n2C)cc1 | 4% (inactive) | 
95 | C=CCn1c(SCc2csc(C)n2)nc2scc(-c3ccc(C)o3)c2c1=O |  | 11.2 µM (active)
